Test results published in PubChem BioAssay (Tox21).
Results filed as inconclusive are left out. Active and inactive are the calls of the source. Unless noted, calls come from the whole dose curve; as a rule, active = well fitted curve in the direction sought with a large enough effect in the repeat runs; inconclusive = weak or mixed curves; inactive = no such curve, though single readings can be large; an effect the other way counts as inactive or inconclusive.

Experiments:
[1] = qHTS assay to identify small molecule antagonists of the thyroid receptor (TR) signaling pathway - cell viability counter screen (AID 743064); note: nearly all actives have a fitted effect of over 50% in size
Outline: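 CellTiter-Fluor readout, 30 min at 37 °C/5% CO2, following 23.5 h incubation of GH3.TRE-Luc cells with test compound and 1 nM T3 (final).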

[2] = qHTS assay to identify small molecule antagonists of the thyroid receptor (TR) signaling pathway (AID 743065); note: series mostly up to about 70 µM; nearly all actives have a fitted effect of over 55% in size
Outline: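 GH3.TRE-Luc rat pituitary cells (two TREs driving luciferase) were dosed with compound, then stimulated with 1 nM T3 (final) for 23.5 h at 37 C. ONE-Glo luminescence was the read-out, with CellTiter-Fluor fluorescence as the cytotoxicity counter-screen.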

[3] = test system: thyroid hormone receptor (rat, GH3 cells); assay: qHTS assay to identify small molecule agonists of the thyroid receptor (TR) signaling pathway (AID 743066; calls by dose curve)
[4] = molecular target: Estrogen receptor (Homo sapiens) (UniProt P03372); assay: qHTS assay to identify small molecule antagonists of the estrogen receptor alpha (ER-alpha) signaling pathway (AID 743069; active = well fitted curve in the direction sought with a large enough effect in the signal ratio in the repeat runs, not every such curve was filed as active; the % refers to the signal ratio)
Estrogen receptor (Homo sapiens), sequence (P03372 whole entry, looked up): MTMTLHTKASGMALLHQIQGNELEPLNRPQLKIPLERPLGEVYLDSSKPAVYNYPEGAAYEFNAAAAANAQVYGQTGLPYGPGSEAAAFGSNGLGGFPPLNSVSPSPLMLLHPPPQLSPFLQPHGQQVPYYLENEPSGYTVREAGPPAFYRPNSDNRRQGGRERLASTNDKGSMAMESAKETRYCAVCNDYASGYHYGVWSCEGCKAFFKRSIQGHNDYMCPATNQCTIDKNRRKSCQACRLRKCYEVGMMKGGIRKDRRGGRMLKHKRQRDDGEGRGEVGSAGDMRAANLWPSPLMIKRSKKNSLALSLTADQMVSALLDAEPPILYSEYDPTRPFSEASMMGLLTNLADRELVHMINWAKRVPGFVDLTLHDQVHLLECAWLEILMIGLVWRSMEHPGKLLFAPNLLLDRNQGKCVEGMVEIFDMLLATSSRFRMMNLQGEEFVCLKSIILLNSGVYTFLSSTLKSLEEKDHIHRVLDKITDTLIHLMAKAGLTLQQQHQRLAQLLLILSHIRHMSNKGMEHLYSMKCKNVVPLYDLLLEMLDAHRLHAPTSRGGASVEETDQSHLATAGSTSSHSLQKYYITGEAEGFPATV
Outline: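 HEK293 ER-alpha-UAS-bla GripTite cells, held overnight in 2% charcoal-stripped FBS, 5,000 cells/well, preincubated 4 h, then compound plus 17beta-estradiol for 18 h at 37C. Beta-lactamase read by LiveBLAzer B/G FRET substrate, 2 h at room temperature.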

[5] = qHTS assay to identify small molecule antagonists of the estrogen receptor alpha (ER-alpha) signaling pathway - cell viability counter screen (AID 743074; calls by dose curve;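 note: HEK293 cells carrying ER-alpha-UAS-bla reporter stimulated with 17beta-estradiol; nearly all actives have a fitted effect of over 45% in size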)
[6] = molecular target: Estrogen receptor (Homo sapiens) (UniProt P03372); assay: qHTS assay to identify small molecule agonists of the estrogen receptor alpha (ER-alpha) signaling pathway (AID 743075; calls by dose curve)
[7] = molecular target: Estrogen receptor (Homo sapiens) (UniProt P03372); assay: qHTS assay to identify small molecule agonists of the estrogen receptor alpha (ER-alpha) signaling pathway using the BG1 cell line (AID 743079); note: nearly all actives have a fitted effect of over 20% in size
[8] = qHTS assay to identify small molecule antagonists of the estrogen receptor alpha (ER-alpha) signaling pathway using the BG1 cell line (AID 743080; calls by dose curve;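 note: BG1 cells stimulated with 17beta-estradiol alongside compound; series mostly up to about 70 µM; nearly all actives have a fitted effect of over 25% in size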)
Outline: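 Quantitative HTS on the Tox21 10K library: BG1 cells with endogenous ER-alpha and ERE-luciferase reporter, 17beta-estradiol stimulation, 21.5 h compound exposure, luminescence endpoint with parallel fluorescence cytotoxicity counter-read.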

Aromatase (Homo sapiens) = Aromatase (Homo sapiens) (UniProt P11511); assay: qHTS assay to identify aromatase inhibitors (AID 743083); note: series mostly up to about 70 µM; nearly all actives have a fitted effect of over 55% in size
Aromatase (Homo sapiens), sequence (P11511 whole entry, looked up): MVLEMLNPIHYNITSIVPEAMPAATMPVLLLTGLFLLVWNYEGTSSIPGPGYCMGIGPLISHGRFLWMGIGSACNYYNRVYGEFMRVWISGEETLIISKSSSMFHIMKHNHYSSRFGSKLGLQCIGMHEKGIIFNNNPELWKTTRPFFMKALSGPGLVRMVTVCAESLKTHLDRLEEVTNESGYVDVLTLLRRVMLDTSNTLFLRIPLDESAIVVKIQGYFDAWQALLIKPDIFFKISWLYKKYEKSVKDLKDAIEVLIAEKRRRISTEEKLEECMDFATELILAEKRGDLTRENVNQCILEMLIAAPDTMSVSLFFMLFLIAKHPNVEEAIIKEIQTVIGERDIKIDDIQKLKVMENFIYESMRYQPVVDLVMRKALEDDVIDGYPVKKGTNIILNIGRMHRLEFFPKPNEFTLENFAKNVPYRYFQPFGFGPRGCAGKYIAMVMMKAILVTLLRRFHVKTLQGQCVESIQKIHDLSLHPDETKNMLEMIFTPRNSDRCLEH

[9] = qHTS assay to identify aromatase inhibitors - cell viability counter screen (AID 743084);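 note: cells stimulated with testosterone during compound exposure; nearly all actives have a fitted effect of over 55% in size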
[10] = molecular target: Aryl hydrocarbon receptor (Homo sapiens) (UniProt P35869); assay: qHTS assay to identify small molecule that activate the aryl hydrocarbon receptor (AhR) signaling pathway (AID 743085);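 note: HG2L7.5c1 human HepG2 liver cells with stably integrated DRE-driven firefly reporter; series mostly up to about 70 µM; nearly all actives have a fitted effect of over 15% in size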
Aryl hydrocarbon receptor (Homo sapiens), sequence (P35869 whole entry, looked up): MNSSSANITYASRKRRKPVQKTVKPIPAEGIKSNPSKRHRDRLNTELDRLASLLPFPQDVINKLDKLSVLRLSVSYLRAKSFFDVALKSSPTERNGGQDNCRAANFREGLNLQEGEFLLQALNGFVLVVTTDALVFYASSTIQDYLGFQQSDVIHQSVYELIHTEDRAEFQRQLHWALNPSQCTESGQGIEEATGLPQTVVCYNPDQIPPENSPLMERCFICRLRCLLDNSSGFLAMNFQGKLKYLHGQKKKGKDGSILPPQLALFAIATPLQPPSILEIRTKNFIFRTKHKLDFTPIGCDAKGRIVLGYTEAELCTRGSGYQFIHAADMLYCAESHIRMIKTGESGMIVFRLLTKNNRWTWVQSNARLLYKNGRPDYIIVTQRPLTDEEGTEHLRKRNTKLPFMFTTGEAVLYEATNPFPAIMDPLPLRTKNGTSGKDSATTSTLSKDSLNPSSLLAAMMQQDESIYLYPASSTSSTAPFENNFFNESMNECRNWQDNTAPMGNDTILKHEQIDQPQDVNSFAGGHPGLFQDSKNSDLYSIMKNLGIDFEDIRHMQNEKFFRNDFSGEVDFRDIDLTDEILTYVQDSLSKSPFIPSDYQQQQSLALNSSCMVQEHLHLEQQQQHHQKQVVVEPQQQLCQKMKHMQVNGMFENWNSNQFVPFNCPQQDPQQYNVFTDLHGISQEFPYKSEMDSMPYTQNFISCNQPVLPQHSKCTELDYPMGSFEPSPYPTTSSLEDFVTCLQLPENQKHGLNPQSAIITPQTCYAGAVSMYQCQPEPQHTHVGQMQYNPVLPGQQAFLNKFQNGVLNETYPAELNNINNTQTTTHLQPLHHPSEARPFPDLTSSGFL
Outline: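 Stably transfected human liver carcinoma cells (HG2L7.5c1; 20 DRE-firefly luciferase) were incubated 5 h, dosed, and kept 24 h at 37C. Agonism was scored from increased luciferase luminescence.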

[11] = qHTS assay to identify small molecule that activate the aryl hydrocarbon receptor (AhR) signaling pathway - cell viability counter screen (AID 743086);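 note: HepG2 liver cells carrying the AhR DRE luciferase reporter; series mostly up to about 70 µM; nearly all actives have a fitted effect of over 45% in size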
Outline: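 HepG2-AhR-luc (HG2L7.5c1) cells, 4000/well, treated 24 h at 37 C with compound; viability measured as CellTiter-Fluor fluorescence after 30 min in the same wells as the luciferase read.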

[12] = molecular target: Peroxisome proliferator-activated receptor gamma (Homo sapiens) (UniProt P37231); assay: qHTS assay to identify small molecule antagonists of the peroxisome proliferator-activated receptor gamma (PPARg) signaling pathway (AID 743191; calls by dose curve; note: series mostly up to about 63 µM; nearly all actives have a fitted effect of over 30% in size)
Peroxisome proliferator-activated receptor gamma (Homo sapiens), sequence (P37231 whole entry, looked up): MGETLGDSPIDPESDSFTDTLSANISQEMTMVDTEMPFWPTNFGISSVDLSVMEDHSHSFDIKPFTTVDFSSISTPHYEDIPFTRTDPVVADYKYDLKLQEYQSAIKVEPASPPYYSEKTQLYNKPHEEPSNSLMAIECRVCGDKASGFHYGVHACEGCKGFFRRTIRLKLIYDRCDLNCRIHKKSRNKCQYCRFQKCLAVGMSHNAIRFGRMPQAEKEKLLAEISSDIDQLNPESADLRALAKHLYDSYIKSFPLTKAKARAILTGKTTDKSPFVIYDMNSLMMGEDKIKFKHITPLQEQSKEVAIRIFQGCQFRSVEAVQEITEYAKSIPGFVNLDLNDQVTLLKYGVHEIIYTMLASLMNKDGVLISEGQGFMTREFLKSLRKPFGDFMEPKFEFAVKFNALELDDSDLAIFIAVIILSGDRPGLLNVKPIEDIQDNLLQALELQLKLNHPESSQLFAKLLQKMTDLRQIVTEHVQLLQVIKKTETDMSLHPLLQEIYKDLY
Outline: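 GeneBLAzer PPARg UAS-bla HEK293H cells, 5 h post-plating, exposed to compounds 17 h at 37C. LiveBLAzer B/G FRET substrate added for 1 h at room temperature; beta-lactamase reporter read by fluorescence intensity.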

[13] = qHTS assay to identify small molecule antagonists of the peroxisome proliferator-activated receptor gamma (PPARg) signaling pathway - cell viability counter screen (AID 743194); note: nearly all actives have a fitted effect of over 55% in size
Outline: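 Cytotoxicity counter screen in PPARg-bla HEK293H cells, same wells as reporter assay. Compounds plus 50 nM rosiglitazone (final) for 17 h at 37 C, then viability read by CellTiter-Glo luminescence.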

[14] = qHTS assay for small molecule agonists of the antioxidant response element (ARE) signaling pathway - cell viability counter screen (AID 743203; calls by dose curve; note: nearly all actives have a fitted effect of over 55% in size)
Outline: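 Following 16 hrs of compound treatment at 37C, HepG2 cells with an ARE-controlled beta-lactamase gene were lysed with CellTiter-Glo. Luminescence was read after 30 min at room temperature.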

[15] = qHTS assay for small molecule activators of the heat shock response signaling pathway - cell viability counter screen (AID 743209); note: nearly all actives have a fitted effect of over 50% in size
Outline: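 Readout: CellTiter-Glo luminescence, 30 min at room temperature. System: HSE-bla HeLa cells, 1500/well, plated overnight. Treatment: compounds in DMSO, 5 h at 37 C.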

[16] = qHTS assay for small molecule activators of the heat shock response signaling pathway (AID 743210; active = well fitted activation curve with a large enough effect in the signal ratio in the repeat runs, with a control signal flat, not every such curve was filed as active; the % refers to the signal ratio; note: series mostly up to about 63 µM)
Outline: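 HSE-bla HeLa cells (beta-lactamase reporter under heat shock response elements), plated overnight, then exposed to compounds 5 h at 37 C; LiveBLAzer B/G FRET substrate added, 2.5 h at room temperature, fluorescence intensity read.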

[17] = qHTS assay to identify small molecule antagonists of the estrogen receptor alpha (ER-alpha) signaling pathway using the BG1 cell line - cell viability counter screen (AID 743081);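 note: compound given together with 17beta-estradiol as the ER stimulus; series mostly up to about 70 µM; nearly all actives have a fitted effect of over 45% in size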
[18] = qHTS assay for small molecule agonists of the antioxidant response element (ARE) signaling pathway (AID 743202; active = well fitted activation curve with a large enough effect in the signal ratio in the repeat runs, not every such curve was filed as active; the % refers to the signal ratio)
Outline: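 ARE-bla HepG2 cells (beta-lactamase reporter under the antioxidant response element), plated 5 hours, then exposed to compounds 16 hours at 37 C. LiveBLAzer B/G FRET substrate added for 2 hours at room temperature; fluorescence intensity read.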

[19] = molecular target: Peroxisome proliferator-activated receptor gamma (Homo sapiens) (UniProt P37231); assay: qHTS assay to identify small molecule agonists of the peroxisome proliferator-activated receptor gamma (PPARg) signaling pathway (AID 743094; active = well fitted activation curve with a large enough effect in the signal ratio in the repeat runs, not every such curve was filed as active; the % refers to the signal ratio)
Outline: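 Compounds dissolved in DMSO were added to PPARg UAS-bla HEK293H cells for 17 h at 37C, and reporter expression was quantified by fluorescence intensity after 1 h with LiveBLAzer B/G FRET substrate.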
% is set by controls: 0 for no effect and ±100 for the full control effect.

O=C(O)[C@H](O)[C@@H](O)[C@H](O[C@@H]1O[C@H](CO)[C@H](O)[C@H](O)[C@H]1O)[C@H](O)CO
inactive: Potency [1] | Potency [2] | outcome [3] | Potency [4] | Potency [5] | Potency [6] | Potency [7] | Potency [8] | Potency (Aromatase (Homo sapiens)) | Potency [9] | Potency [10] | Potency [11] | Potency [12] | Potency [13] | Potency [14] | Potency [15] | Potency [16]

CC(CO)Oc1ccccc1 (centres undefined)
inactive: Potency [1] | Potency [2] | outcome [3] | Potency [4] | Potency [5] | Potency [6] | Potency [7] | Potency [8] | Potency [17] | Potency (Aromatase (Homo sapiens)) | Potency [10] | Potency [12] | Potency [13] | Potency [18] | Potency [14] | Potency [15] | Potency [16]

CCn1c2ccccc2c2cc([N+](=O)[O-])ccc21
inactive: Potency [1] | Potency [2] | outcome [3] | Potency [4] | Potency [5] | Potency [6] | Potency [7] | Potency [8] | Potency [17] | Potency (Aromatase (Homo sapiens)) | Potency [9] | Potency [11] | Potency [13] | Potency [18] | Potency [15]

ClCCl
inactive: Potency [1] | Potency [2] | outcome [3] | Potency [4] | Potency [5] | Potency [6] | Potency [7] | Potency [8] | Potency [17] | Potency (Aromatase (Homo sapiens)) | Potency [9] | Potency [13] | Potency [18] | Potency [14] | Potency [15] | Potency [16]

CC(=O)CC(=O)Nc1ccc(S(=O)(=O)O)cc1
inactive: Potency [1] | Potency [2] | outcome [3] | Potency [4] | Potency [5] | Potency [6] | Potency [7] | Potency [8] | Potency [17] | Potency (Aromatase (Homo sapiens)) | Potency [9] | Potency [10] | Potency [11] | Potency [19] | Potency [12] | Potency [13] | Potency [14] | Potency [15] | Potency [16]

CC[N+](CC)(CC)CCOC(=O)C(C1CCCC1)C1CCCC1
inactive: Potency [1] | Potency [2] | outcome [3] | Potency [4] | Potency [5] | Potency [6] | Potency [7] | Potency [8] | Potency [17] | Potency (Aromatase (Homo sapiens)) | Potency [9] | Potency [11] | Potency [19] | Potency [13] | Potency [15]

CCCCCCCC/C=C\CCCCCCCCN
inactive: Potency [1] | Potency [2] | outcome [3] | Potency [4] | Potency [5] | Potency [6] | Potency [7] | Potency [8] | Potency [17] | Potency (Aromatase (Homo sapiens)) | Potency [9] | Potency [10] | Potency [11] | Potency [19] | Potency [15] | Potency [16]

Cc1cccc(C(=O)O)c1O
inactive: Potency [1] | Potency [2] | outcome [3] | Potency [4] | Potency [5] | Potency [6] | Potency [7] | Potency [8] | Potency [17] | Potency (Aromatase (Homo sapiens)) | Potency [9] | Potency [10] | Potency [11] | Potency [13] | Potency [14]

CCC(COC(=O)CCS)(COC(=O)CCS)COC(=O)CCS
inactive: Potency [1] | Potency [2] | outcome [3] | Potency [4] | Potency [5] | Potency [6] | Potency [7] | Potency [8] | Potency [17] | Potency (Aromatase (Homo sapiens)) | Potency [9] | Potency [10] | Potency [11] | Potency [19] | Potency [12] | Potency [13] | Potency [14] | Potency [15]

CCCCOC(=O)CO
inactive: Potency [1] | Potency [2] | outcome [3] | Potency [4] | Potency [5] | Potency [6] | Potency [7] | Potency [8] | Potency [17] | Potency (Aromatase (Homo sapiens)) | Potency [9] | Potency [10] | Potency [11] | Potency [12] | Potency [13] | Potency [18] | Potency [14] | Potency [15] | Potency [16]

Cc1ccc(C(C)C)cc2c(C)ccc1-2
inactive: Potency [1] | Potency [2] | outcome [3] | Potency [4] | Potency [5] | Potency [6] | Potency [7] | Potency [8] | Potency [17] | Potency (Aromatase (Homo sapiens)) | Potency [9] | Potency [10] | Potency [11] | Potency [19] | Potency [12] | Potency [13] | Potency [14] | Potency [15] | Potency [16]

O=C(Oc1ccccc1)Oc1ccccc1
inactive: Potency [1] | Potency [2] | outcome [3] | Potency [4] | Potency [5] | Potency [6] | Potency [7] | Potency [8] | Potency [17] | Potency (Aromatase (Homo sapiens)) | Potency [9] | Potency [10] | Potency [11] | Potency [19] | Potency [12] | Potency [13] | Potency [14] | Potency [15]

Cc1c(C)c2c(c(C)c1O)CC[C@@](C)(CCC[C@H](C)CCC[C@H](C)CCCC(C)C)O2
inactive: Potency [1] | Potency [2] | outcome [3] | Potency [4] | Potency [5] | Potency [6] | Potency [7] | Potency [8] | Potency [17] | Potency (Aromatase (Homo sapiens)) | Potency [9] | Potency [10] | Potency [11] | Potency [19] | Potency [14] | Potency [15]

CC(C)(C)CC(C)(C)c1ccc(Nc2ccc(C(C)(C)CC(C)(C)C)cc2)cc1
inactive: activity change, negative = cytotoxic [1] 10.6% [at 8.44 µM] | activity, negative = inhibition [2] 9.26% [at 8.44 µM] | activation [3] 1.29% [at 8.08 µM] | activity, negative = inhibition [4] -8.94% [at 6.71 µM] | activity, negative = cytotoxicity [5] -17.2% [at 6.72 µM] | activation [6] -3.98% [at 6.71 µM] | activation [7] -8.83% [at 8.47 µM] | activity change, negative = inhibition [8] 1.65% [at 8.47 µM] | activity change, negative = cytotoxicity [17] 8.25% [at 8.47 µM] | activity, negative = inhibition (Aromatase (Homo sapiens)) -0.995% [at 8.47 µM] | activity change, negative = cytotoxicity [9] 3.33% [at 8.47 µM] | activation [10] -2.79% [at 8.47 µM] | viability change, negative = cytotoxic [11] -11.3% [at 8.47 µM] | activation [19] 0.247% [at 7.08 µM] | activity change, negative = cytotoxicity [13] -4.03% [at 5.95 µM] | activation [18] -4.99% [at 8.36 µM] | viability change, negative = cytotoxic [14] 7.42% [at 8.36 µM] | activity change, negative = cytotoxicity [15] 7.93% [at 5.95 µM] | activation [16] 0.375% [at 5.95 µM]
